The source of these data is publication PMC5700166.

Where a chain is given by its changes, count along the chain named.

What all share (assay): protein-binding microarray (PBM); PBM: ~300 nM protein, 6 mM HEPES pH 7.8, 80 mM KCl, 0.5 mM EDTA, 0.5 mM EGTA, 6% glycerol, 35 ng/ul poly-dIdC, 1% milk, 1 h, room temperature; Ap Aiptasia and Nv Nematostella (sea anemones) / Co Capsaspora / Aq Amphimedon (sponge) / Dm Drosophila / Hu human; RHD is the Rel homology domain; high values mean tight binding
Common to all, as to conditions: dsDNA, one strand shown

One assay has as its target T1, GST-Ap-NF-kB RHD (Exaiptasia pallida (Aiptasia), UniProt A0A913YAJ5 2-422).
T1 sequence: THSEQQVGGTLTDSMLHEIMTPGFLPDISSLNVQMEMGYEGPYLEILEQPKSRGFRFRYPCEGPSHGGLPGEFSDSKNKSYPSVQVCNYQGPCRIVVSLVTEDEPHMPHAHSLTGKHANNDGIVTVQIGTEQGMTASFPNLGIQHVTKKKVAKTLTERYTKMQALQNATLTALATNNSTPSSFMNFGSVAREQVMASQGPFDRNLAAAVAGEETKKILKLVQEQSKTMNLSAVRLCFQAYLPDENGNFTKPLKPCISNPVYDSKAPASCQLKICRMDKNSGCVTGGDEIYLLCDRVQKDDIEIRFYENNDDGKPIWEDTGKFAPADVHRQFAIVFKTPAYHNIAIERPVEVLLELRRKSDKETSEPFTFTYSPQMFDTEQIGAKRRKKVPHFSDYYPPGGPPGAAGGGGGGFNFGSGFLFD

Assay [1] addresses T2, GST-Nv-NF-kB (Cys allele) (Nematostella vectensis, UniProt E5G601 2-411).
T2 sequence: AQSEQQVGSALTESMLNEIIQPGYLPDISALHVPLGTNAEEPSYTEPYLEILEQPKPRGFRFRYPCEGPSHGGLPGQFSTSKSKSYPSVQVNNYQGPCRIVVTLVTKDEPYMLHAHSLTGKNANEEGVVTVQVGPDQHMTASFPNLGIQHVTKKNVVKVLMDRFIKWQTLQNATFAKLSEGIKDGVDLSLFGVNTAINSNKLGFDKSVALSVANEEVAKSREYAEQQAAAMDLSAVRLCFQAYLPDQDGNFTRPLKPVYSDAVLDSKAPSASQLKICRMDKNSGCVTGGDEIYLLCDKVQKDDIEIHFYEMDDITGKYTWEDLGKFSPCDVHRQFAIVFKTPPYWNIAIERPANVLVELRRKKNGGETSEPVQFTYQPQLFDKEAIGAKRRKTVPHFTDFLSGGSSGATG

Assay [2] deals with T3, GST-Nv-NF-kB (Ser allele) (Nematostella vectensis, UniProt A7UNT2 2-411).
T3 sequence: T2 sequence with Q21R, C66S, S207N, E215Q, V217A, E225K, A268E, D399E

The next assay has as its target T4, GST-Co-NF-kB (Capsaspora owczarzaki, UniProt F1ARL5 200-546).
T4 sequence: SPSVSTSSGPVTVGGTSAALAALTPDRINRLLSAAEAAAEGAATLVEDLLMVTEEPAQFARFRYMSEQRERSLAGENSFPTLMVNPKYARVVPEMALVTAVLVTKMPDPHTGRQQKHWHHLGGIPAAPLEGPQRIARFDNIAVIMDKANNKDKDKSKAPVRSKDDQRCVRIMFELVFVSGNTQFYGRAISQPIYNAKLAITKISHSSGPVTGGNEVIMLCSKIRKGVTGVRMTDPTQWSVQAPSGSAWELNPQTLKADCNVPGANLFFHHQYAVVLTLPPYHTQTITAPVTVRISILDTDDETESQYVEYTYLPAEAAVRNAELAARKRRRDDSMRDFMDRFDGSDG

A further assay addresses T5, GST-Aq-NF-kB (Amphimedon queenslandica, UniProt A9Y5G7 2-389).
T5 sequence: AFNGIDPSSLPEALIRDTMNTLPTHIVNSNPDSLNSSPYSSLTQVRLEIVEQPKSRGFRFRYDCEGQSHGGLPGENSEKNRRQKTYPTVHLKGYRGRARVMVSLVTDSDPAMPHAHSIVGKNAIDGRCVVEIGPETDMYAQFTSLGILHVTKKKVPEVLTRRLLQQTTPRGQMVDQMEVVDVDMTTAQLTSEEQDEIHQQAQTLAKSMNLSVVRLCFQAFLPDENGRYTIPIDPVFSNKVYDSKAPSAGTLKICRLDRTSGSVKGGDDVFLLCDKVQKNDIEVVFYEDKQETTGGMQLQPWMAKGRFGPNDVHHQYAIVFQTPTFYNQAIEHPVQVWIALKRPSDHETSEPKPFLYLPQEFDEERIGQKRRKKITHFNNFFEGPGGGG

In the next assay the target is T6, GST-Dm-Relish (Drosophila melanogaster, UniProt Q94527 99-473).
T6 sequence: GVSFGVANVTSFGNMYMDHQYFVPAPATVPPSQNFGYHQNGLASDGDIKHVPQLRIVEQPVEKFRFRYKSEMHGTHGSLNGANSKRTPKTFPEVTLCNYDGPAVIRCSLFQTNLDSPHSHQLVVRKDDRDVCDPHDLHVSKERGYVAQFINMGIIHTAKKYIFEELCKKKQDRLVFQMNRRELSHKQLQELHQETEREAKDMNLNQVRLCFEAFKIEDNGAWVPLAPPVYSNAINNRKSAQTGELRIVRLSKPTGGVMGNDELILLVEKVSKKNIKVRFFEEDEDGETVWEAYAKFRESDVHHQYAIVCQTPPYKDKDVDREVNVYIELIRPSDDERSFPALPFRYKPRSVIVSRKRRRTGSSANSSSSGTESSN

On to “CCGATTAACATCAGGGGTAACACTGATGTTAATCGGGTCTTGATTCGCTTGACGCTGCTG”, for which the binding signal with GST-Ap-NF-kB RHD turned out to be 1.82 z-score; in assay [1], 1.03 z-score; in assay [2], 1.27 z-score; in the assay with GST-Co-NF-kB, 4.28 z-score; in the assay with GST-Aq-NF-kB, 2.5 z-score.

As to “CCGATTAACATCAACGGGAACTCTGATGTTAATCGGGTCTTGATTCGCTTGACGCTGCTG”, the binding signal with GST-Ap-NF-kB RHD came to 2.34 z-score; in assay [1] it was 1.64 z-score; in assay [2], 1.08 z-score; with GST-Co-NF-kB it was 1.78 z-score; in the assay with GST-Dm-Relish it was 1.77 z-score; with GST-Aq-NF-kB it was 2.25 z-score.

As for “CCGATTAACATCAGGGAAGACGTTGATGTTAATCGGGTCTTGATTCGCTTGACGCTGCTG”, the binding signal with GST-Ap-NF-kB RHD came to 1.82 z-score; in assay [1], 1.64 z-score; in assay [2], 1.93 z-score; with GST-Co-NF-kB, 1.67 z-score; in the assay with GST-Aq-NF-kB, 1.11 z-score.

As for “CCGATTAACATCAATAGTTCCCCTGATGTTAATCGGGTCTTGATTCGCTTGACGCTGCTG”, the binding signal in the assay with GST-Ap-NF-kB RHD amounted to 6.43 z-score; in assay [1], 6.96 z-score; in assay [2], 8.51 z-score; in the assay with GST-Co-NF-kB, 7.79 z-score; with GST-Dm-Relish, 6.77 z-score; with GST-Aq-NF-kB, 5.01 z-score.

Take “CCGATTAACATCAAAGGGAATTCTGATGTTAATCGGGTCTTGATTCGCTTGACGCTGCTG”: the binding signal with GST-Ap-NF-kB RHD is 4.72 z-score; in assay [1] it was 7.1 z-score; in assay [2], 6.91 z-score; with GST-Co-NF-kB, 2.97 z-score; with GST-Dm-Relish it was 4.04 z-score; with GST-Aq-NF-kB, 5.65 z-score.

Consider “CCGATTAACATCAGCATTTTCCCTGATGTTAATCGGGTCTTGATTCGCTTGACGCTGCTG”, for which the binding signal in the assay with GST-Ap-NF-kB RHD was found to be 3.21 z-score; in assay [1] it was 4.61 z-score; in assay [2] it was 6.85 z-score; with GST-Co-NF-kB it was 3.96 z-score; in the assay with GST-Aq-NF-kB it was 3.68 z-score.

For the sequence “CCGATTAACATCAGACGTGGGAATGATGTTAATCGGGTCTTGATTCGCTTGACGCTGCTG”, the binding signal with GST-Ap-NF-kB RHD turned out to be 1.19 z-score; in assay [1] it was 1.45 z-score; in assay [2] it was 1.48 z-score; with GST-Co-NF-kB, 2.5 z-score; with GST-Aq-NF-kB, 2.21 z-score.

Take “CCGATTAACATCAGGGGGGGGACTGATGTTAATCGGGTCTTGATTCGCTTGACGCTGCTG”: the binding signal in the assay with GST-Ap-NF-kB RHD came out at 7.06 z-score; in assay [1], 5.11 z-score; in assay [2], 4.69 z-score; with GST-Co-NF-kB, 4.78 z-score; with GST-Aq-NF-kB, 5.29 z-score.

With “CCGATTAACATCACGGGGGGAAATGATGTTAATCGGGTCTTGATTCGCTTGACGCTGCTG”, the binding signal in the assay with GST-Ap-NF-kB RHD worked out at 6.31 z-score; in assay [1] it was 6.61 z-score; in assay [2], 7.51 z-score; with GST-Co-NF-kB it was 11.2 z-score; in the assay with GST-Dm-Relish, 4.78 z-score; with GST-Aq-NF-kB, 5.52 z-score.

For “CCGATTAACATCAGGATTTTCCCTGATGTTAATCGGGTCTTGATTCGCTTGACGCTGCTG”, the binding signal with GST-Ap-NF-kB RHD came to 5.75 z-score; in assay [1], 8.01 z-score; in assay [2] it was 7.34 z-score; with GST-Co-NF-kB, 3.97 z-score; in the assay with GST-Dm-Relish, 4.83 z-score; with GST-Aq-NF-kB it was 8.92 z-score.

As to “CCGATTAACATCAGGGGGGGGCATGATGTTAATCGGGTCTTGATTCGCTTGACGCTGCTG”, the binding signal in the assay with GST-Ap-NF-kB RHD amounted to 4.94 z-score; in assay [1], 4.84 z-score; in assay [2], 4.15 z-score; with GST-Co-NF-kB, 4.65 z-score; with GST-Dm-Relish, 3.78 z-score; with GST-Aq-NF-kB it was 3.82 z-score.

Turning to “CCGATTAACATCAGGGGATACCCTGATGTTAATCGGGTCTTGATTCGCTTGACGCTGCTG”, the binding signal with GST-Ap-NF-kB RHD turned out to be 8.36 z-score; in assay [1], 7.45 z-score; in assay [2] it was 6.59 z-score; with GST-Co-NF-kB, 3.74 z-score; with GST-Dm-Relish, 9.05 z-score; with GST-Aq-NF-kB, 8.11 z-score.

On to “CCGATTAACATCAGGGGATTAAATGATGTTAATCGGGTCTTGATTCGCTTGACGCTGCTG”, for which the binding signal in the assay with GST-Ap-NF-kB RHD came to 4.91 z-score; in assay [1], 6.29 z-score; in assay [2], 7.01 z-score; with GST-Co-NF-kB, 3.71 z-score; with GST-Dm-Relish, 5.28 z-score; with GST-Aq-NF-kB, 5.21 z-score.
